Results on 38 compounds are retold here after PubChem BioAssay (NCI).

The structures appear in SMILES notation. The panel holds about 83,000 compounds, 20% with a hit somewhere; the sample as a whole holds those more often.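 Cell lines were cultured in 96-well plates, exposed to a single compound concentration, and assessed for percent growth 48 hours later.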 Active and inactive are the calls of the source. Rule for the calls: active = growth percent below 10; inactive = the rest.

The subject of the first assay is T-47D breast. As to the kind of experiment: NCI-60 one-dose screen, 48 h (100 = growth as untreated, 0 = no growth, -100 = all killed). The settings on record: 10 µM unless noted.
`COc1cc2c3c(n(CCCN4CCC[C@@H]4CO)c(=O)c2cc1OC)-c1cc2c(cc1C3=O)OCO2`: the growth is 49.3% (inactive).

On to `C=C1CCC2C3(C)COC(c4ccc(F)cc4)OC3CCC2(C)C1C/C=C1/C(=O)OCC1O` (stereo not drawn), for which the growth is -16.5% (active).

In the case of `Cc1sc(C(NC(=O)OCCn2c([N+](=O)[O-])cnc2C)C(F)(F)Cl)nc1-c1ccc(OC(F)(F)F)cc1` (stereo not drawn), the growth was -66.1% (active).

For the compound `CC1[C@H]2[C@H](C[C@H]3[C@@H]4CC=C5c6sc(Nc7ccccc7F)nc6CC[C@]5(C)[C@H]4CC[C@@]32C)O[C@]12CC[C@@H](C)CO2` (stereo partly drawn), the growth was -60.2% (active).

`O=C(c1ccccc1)c1ccc2nc(-c3cccc(Cl)c3)[nH]c2c1`: the growth is 98.6% (inactive).

For `OCNc1ccc(-n2cnc3cc(-c4ccc(O)cc4)ccc32)cc1C(F)(F)F`, the growth is 23.8% (inactive).

Regarding `CCOC(=O)C(N=Nc1ccc(S(=O)(=O)N=C(N)N)cc1)C(C)=O` (stereo not drawn), the growth is 105% (inactive).

`CCOC(=O)/C=C/c1cccc2c1C(=O)NC(C)(c1cc3cc(Cl)ccc3oc1=O)N2` (stereo not drawn): the growth is 16.3% (inactive).

For `C#CCOc1cc(N(CC)CC)ccc1C(C(=O)NC(C)(C)C)N(C(=O)C1CCc2cc(F)ccc2O1)c1ccc(Br)cc1` (stereo not drawn), the growth is 71.3% (inactive).

Turning to `CCCCCCCCc1ccc(C(=O)Nc2ccc(C)cc2C(=O)O)cc1C`, the growth was 94.4% (inactive).

As to `C#CCOc1cc(N(CC)CC)ccc1C(C(=O)NC(C)(C)C)N(C(=O)C1CCc2cc(F)ccc2O1)c1ccc(F)c(Cl)c1` (stereo not drawn), the growth is 42.3% (inactive).

Consider `CCOC(=O)C1=C(N)N(c2ccccc2)C2=C(C(=O)CC(C)(C)C2)C1c1ccc([N+](=O)[O-])cc1` (stereo not drawn), for which the growth was 91.2% (inactive).

Regarding `C=C1CC[C@@H]2[C@]3(C)COC(c4ccccc4)O[C@@H]3CC[C@@]2(C)[C@@H]1C/C=C1/C(=O)OCC1OC(C)=O` (stereo partly drawn), the growth was -45.1% (active).

For the compound `C#C[C@]1(O)CC[C@H]2[C@@H]3CC=C4c5sc(-c6ccc([N+](=O)[O-])cc6)nc5CC[C@]4(C)[C@H]3CC[C@@]21C`, the growth is 24.9% (inactive).

On to `CN1CCN(/C(=N\c2sc(-c3ccccc3)nc2-c2ccccc2)c2ccccc2)CC1`, for which the growth is 76.2% (inactive).

As for `N=C1N=C(SCc2nc3ccccc3[nH]2)NC(=O)/C1=C/c1ccc(Cl)cc1`, the growth was 93.2% (inactive).

On to `C/C(=N\N=C1/C(=O)Nc2ccc(Cl)cc21)c1ccc2c(c1)Nc1ccccc1S2`, for which the growth is 11.9% (inactive).

As to `Cc1cccc(NC(=O)CN2CCN(c3ncnc4c3cnn4-c3ccccc3)CC2)c1`, the growth is 72.1% (inactive).

As to `CN(C)CCOc1ccc(C(=O)C2[C@H](c3ccc(Cl)cc3)[C@@H](c3ccccc3)NC23C(=O)Nc2ccccc23)cc1` (stereo partly drawn), the growth is 67.9% (inactive).

Consider `COc1ccc2[nH]cc(-c3nnc(N)nc3-c3cn(C)c4ncc(Br)cc34)c2c1`, for which the growth is 62.5% (inactive).

A further assay concerns BT-549 breast. The assay is described as above. The settings on record: 10 µM unless noted.
With `COc1c(F)ccc(C(=O)Nc2ccc3nc(NC(=O)C4CCCN(S(=O)(=O)C5CC5)C4)sc3c2)c1F` (stereo not drawn), the growth was -8.29% (active).

For the compound `CCOC(=O)C1=C(N)N(c2ccccc2)C2=C(C(=O)CC(C)(C)C2)C1c1ccc(N2CCOCC2)cc1` (stereo not drawn), the growth is 103% (inactive).

As to `OCC1(CCCc2ccccc2)CCCN(c2nccc3ccccc23)C1` (stereo not drawn), the growth was -3.12% (active).

On to `COc1ccc(/C=N/NC(=O)Cn2nc(Cc3ccc(OC)cc3)c3onc(C)c3c2=O)cc1`, for which the growth was 36.9% (inactive).

Turning to `O=[N+]([O-])c1ccc(/C=C/c2nc3ccccc3n3c(=S)[nH]nc23)cc1`, the growth is 59.1% (inactive).

In the case of `COC(=O)/C=C/c1cccc2c1C(=O)NC(C)(c1cc3ccccc3oc1=O)N2` (stereo not drawn), the growth is 58.2% (inactive).

With `CCN(CC)c1ccc(/C=N/Nc2nc(-c3ccc(Br)cc3)cs2)c(O)c1`, the growth was 37.4% (inactive).

`O=C(c1ccccc1)C(c1c[nH]c2ccccc12)c1c[nH]c2ccccc12`: the growth is 14% (inactive).

For `CC1(C)CC[C@]2(C(=O)Nc3ccc(Br)cc3)CC[C@]3(C)C(=CCC4[C@@]5(C)C[C@@H](O)[C@H](O)[C@@](C)(CO)C5CC[C@]43C)C2C1` (stereo partly drawn), the growth was -35.4% (active).

For `CC(/C=C1\SC(=S)N(CCCC(=O)NC(CC(C)C)C(=O)O)C1=O)=C\c1ccccc1` (stereo not drawn), the growth was 78% (inactive).

As for `Cn1cc(-c2cc(N)n3nc(-c4cn(C)c5ccccc45)cc3n2)c2cc(Br)ccc21`, the growth is 38% (inactive).

For the compound `Cc1ccc(NCC(=O)Cn2cc(COc3ccc(C=Nc4cnc5ccccc5c4)cc3)nn2)cc1`, the growth is 115% (inactive).

For `Cc1ccc([C@H]2C(C(=O)c3ccc(Cl)cc3)C3(N[C@@H]2c2ccccc2)C(=O)Nc2ccc(Cl)cc23)cc1` (stereo partly drawn), the growth was 80.9% (inactive).

For the compound `Cc1cc2nc3c4ccccc4n(CCNCCN(C)C)c3nc2cc1C`, the growth was 23.8% (inactive).

With `Cc1ccccc1[C@H]1C(C(=O)c2ccc(Cl)cc2)C2(N[C@@H]1c1ccccc1)C(=O)Nc1ccc(Br)cc12` (stereo partly drawn), the growth was 13.1% (inactive).

With `CC(C)c1sc(NC(=O)c2cc(NC(=O)c3cc(NC(=O)c4cscn4)cn3C)cn2C)nc1C(=O)NCCCN(C)C`, the growth was -7.36% (active).

For the compound `CC(=O)OC[C@@]1(C)C2CC[C@]3(C)C(CC=C4C5CC(C)(C)CC[C@]5(C(=O)Nc5ccc(C)cc5)CC[C@]43C)[C@@]2(C)C[C@@H](OC(C)=O)[C@@H]1OC(C)=O` (stereo partly drawn), the growth is 51.3% (inactive).

As for `O=C1CC(Sc2n[nH]c(-c3ccncc3)n2)C(=O)N1c1ccc(Br)cc1` (stereo not drawn), the growth is 122% (inactive).

As to `COc1cc2c3c(n(CCCN4CCC[C@@H]4CO)c(=O)c2cc1OC)-c1cc2c(cc1C3=O)OCO2`, the growth is 34.9% (inactive).

As for `C=C1CCC2C3(C)COC(c4ccc(F)cc4)OC3CCC2(C)C1C/C=C1/C(=O)OCC1O` (stereo not drawn), the growth was -85.8% (active).

With `Cc1sc(C(NC(=O)OCCn2c([N+](=O)[O-])cnc2C)C(F)(F)Cl)nc1-c1ccc(OC(F)(F)F)cc1` (stereo not drawn), the growth was -92.2% (active).

With `CC1[C@H]2[C@H](C[C@H]3[C@@H]4CC=C5c6sc(Nc7ccccc7F)nc6CC[C@]5(C)[C@H]4CC[C@@]32C)O[C@]12CC[C@@H](C)CO2` (stereo partly drawn), the growth was 55.2% (inactive).

For the compound `O=C(c1ccccc1)c1ccc2nc(-c3cccc(Cl)c3)[nH]c2c1`, the growth was 105% (inactive).

For `OCNc1ccc(-n2cnc3cc(-c4ccc(O)cc4)ccc32)cc1C(F)(F)F`, the growth was 24% (inactive).

As to `CCOC(=O)C(N=Nc1ccc(S(=O)(=O)N=C(N)N)cc1)C(C)=O` (stereo not drawn), the growth was 113% (inactive).

`CCOC(=O)/C=C/c1cccc2c1C(=O)NC(C)(c1cc3cc(Cl)ccc3oc1=O)N2` (stereo not drawn): the growth was 24.7% (inactive).

Consider `C#CCOc1cc(N(CC)CC)ccc1C(C(=O)NC(C)(C)C)N(C(=O)C1CCc2cc(F)ccc2O1)c1ccc(Br)cc1` (stereo not drawn), for which the growth was 75% (inactive).

Take `CCCCCCCCc1ccc(C(=O)Nc2ccc(C)cc2C(=O)O)cc1C`: the growth is 101% (inactive).

Take `C#CCOc1cc(N(CC)CC)ccc1C(C(=O)NC(C)(C)C)N(C(=O)C1CCc2cc(F)ccc2O1)c1ccc(F)c(Cl)c1` (stereo not drawn): the growth is 61.9% (inactive).

Consider `CCOC(=O)C1=C(N)N(c2ccccc2)C2=C(C(=O)CC(C)(C)C2)C1c1ccc([N+](=O)[O-])cc1` (stereo not drawn), for which the growth is 102% (inactive).

Regarding `C=C1CC[C@@H]2[C@]3(C)COC(c4ccccc4)O[C@@H]3CC[C@@]2(C)[C@@H]1C/C=C1/C(=O)OCC1OC(C)=O` (stereo partly drawn), the growth was -93.5% (active).

On to `C#C[C@]1(O)CC[C@H]2[C@@H]3CC=C4c5sc(-c6ccc([N+](=O)[O-])cc6)nc5CC[C@]4(C)[C@H]3CC[C@@]21C`, for which the growth is 36.8% (inactive).

For `CN1CCN(/C(=N\c2sc(-c3ccccc3)nc2-c2ccccc2)c2ccccc2)CC1`, the growth is 77.5% (inactive).

For the compound `N=C1N=C(SCc2nc3ccccc3[nH]2)NC(=O)/C1=C/c1ccc(Cl)cc1`, the growth is 114% (inactive).

In the case of `C/C(=N\N=C1/C(=O)Nc2ccc(Cl)cc21)c1ccc2c(c1)Nc1ccccc1S2`, the growth was -32.1% (active).

For the compound `Cc1cccc(NC(=O)CN2CCN(c3ncnc4c3cnn4-c3ccccc3)CC2)c1`, the growth is 89.9% (inactive).

As to `CN(C)CCOc1ccc(C(=O)C2[C@H](c3ccc(Cl)cc3)[C@@H](c3ccccc3)NC23C(=O)Nc2ccccc23)cc1` (stereo partly drawn), the growth was 81.8% (inactive).

As to `COc1ccc2[nH]cc(-c3nnc(N)nc3-c3cn(C)c4ncc(Br)cc34)c2c1`, the growth is 64.1% (inactive).
